Assay in all cases: PBM; 200 nM protein, PBS
Details in all cases: dsDNA, one strand shown

The target of test [1] is HOXC10 (Homo sapiens, UniProt Q9NYD6 254-340).
For test [2], the target named is HOXA2 (Homo sapiens, UniProt O43364 129-215, R185T).
For test [3], the target named is HOXA2 (Homo sapiens, UniProt O43364 129-215, R185K).
For test [4], the target named is HOXC10 (Homo sapiens, UniProt Q9NYD6 254-340, K271E).
Test [5] concerns the target VAX1 (Homo sapiens, UniProt Q5SQQ9 86-172).
In test [6] the target is VAX1 (Homo sapiens, UniProt Q5SQQ9 86-172, T142I).
Test [7] has as its target HOXA2 (Homo sapiens, UniProt O43364 129-215, Y150S).
The target of test [8] is HOXA2 (Homo sapiens, UniProt O43364 129-215).
Test [9] has as its target VAX1 (Homo sapiens, UniProt Q5SQQ9 86-172, K157R).
For the next test, the target named is PRRX1 (Homo sapiens, UniProt P54821 80-166, F113S).
For the next test, the target named is HOXC9 (Homo sapiens, UniProt P31274 178-260, R222W).
Test [10] addresses HOXD13 (Homo sapiens, UniProt P35453 263-343, T313R).
For test [11], the target named is HOXD13 (Homo sapiens, UniProt P35453 263-343).
Test [12] has as its target HOXD13 (Homo sapiens, UniProt P35453 263-343, T313A).
For test [13], the target named is ALX3 (Homo sapiens, UniProt O95076 139-225, N203Q).
The target in test [14] is ALX3 (Homo sapiens, UniProt O95076 139-225).
The target of test [15] is ALX3 (Homo sapiens, UniProt O95076 139-225, L168Q).
Test [16] addresses ALX3 (Homo sapiens, UniProt O95076 139-225, L168V).
In test [17] the target is ALX3 (Homo sapiens, UniProt O95076 139-225, N203S).
Test [18] concerns the target ALX4 (Homo sapiens, UniProt Q9H161 200-286).
The target of test [19] is ALX4 (Homo sapiens, UniProt Q9H161 200-286, Q225E).
Test [20] addresses HOXB6 (Homo sapiens, UniProt P17509 132-218, K202E).
For test [21], the target named is MSX2 (Homo sapiens, UniProt P35548 130-214, R199I).
The target of test [22] is MSX2 (Homo sapiens, UniProt P35548 130-214).
For test [23], the target named is MSX2 (Homo sapiens, UniProt P35548 130-214, F161Y).
Test [24] deals with HOXB6 (Homo sapiens, UniProt P17509 132-218).
Chain of HOXB6 (Homo sapiens, UniProt P17509 132-218) (P17509 132-218): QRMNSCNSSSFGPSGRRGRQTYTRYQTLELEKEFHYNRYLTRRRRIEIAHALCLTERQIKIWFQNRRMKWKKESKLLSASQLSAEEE

Chain of HOXC10 (Homo sapiens, UniProt Q9NYD6 254-340) (Q9NYD6 254-340): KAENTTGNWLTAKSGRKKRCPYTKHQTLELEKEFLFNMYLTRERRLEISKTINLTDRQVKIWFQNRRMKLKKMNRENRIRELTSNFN
Chain of HOXC10 (Homo sapiens, UniProt Q9NYD6 254-340, K271E) (Q9NYD6 254-340 K271E): as the sequence (Q9NYD6 254-340) above, with K18E counted along it
Chain of HOXD13 (Homo sapiens, UniProt P35453 263-343) (P35453 263-343): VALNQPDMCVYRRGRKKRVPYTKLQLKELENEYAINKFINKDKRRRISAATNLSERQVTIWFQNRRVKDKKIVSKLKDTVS
Chain of HOXD13 (Homo sapiens, UniProt P35453 263-343, T313R) (P35453 263-343 T313R): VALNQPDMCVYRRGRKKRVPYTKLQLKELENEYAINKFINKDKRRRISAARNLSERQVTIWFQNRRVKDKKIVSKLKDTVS
Chain of HOXD13 (Homo sapiens, UniProt P35453 263-343, T313A) (P35453 263-343 T313A): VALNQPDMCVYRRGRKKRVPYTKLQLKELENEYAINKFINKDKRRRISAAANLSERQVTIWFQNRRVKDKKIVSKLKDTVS
Chain of ALX3 (Homo sapiens, UniProt O95076 139-225, N203Q) (O95076 139-225 N203Q): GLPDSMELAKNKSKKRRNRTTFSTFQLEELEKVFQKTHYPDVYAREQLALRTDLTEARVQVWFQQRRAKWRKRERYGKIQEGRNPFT
Chain of ALX3 (Homo sapiens, UniProt O95076 139-225, L168V) (O95076 139-225 L168V): as the sequence (O95076 139-225 N203Q) above, with L30V, Q65N counted along it
Chain of ALX3 (Homo sapiens, UniProt O95076 139-225) (O95076 139-225): as the sequence (O95076 139-225 N203Q) above, with Q65N counted along it
Chain of ALX3 (Homo sapiens, UniProt O95076 139-225, N203S) (O95076 139-225 N203S): as the sequence (O95076 139-225 N203Q) above, with Q65S counted along it
Chain of VAX1 (Homo sapiens, UniProt Q5SQQ9 86-172, T142I) (Q5SQQ9 86-172 T142I): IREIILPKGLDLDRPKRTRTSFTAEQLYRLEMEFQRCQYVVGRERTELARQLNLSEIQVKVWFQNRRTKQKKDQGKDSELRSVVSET
Chain of HOXC9 (P31274 178-260 R222W): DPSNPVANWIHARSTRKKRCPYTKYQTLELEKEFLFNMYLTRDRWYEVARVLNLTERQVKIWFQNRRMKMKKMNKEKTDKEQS
Chain of VAX1 (Homo sapiens, UniProt Q5SQQ9 86-172, K157R) (Q5SQQ9 86-172 K157R): as the sequence (Q5SQQ9 86-172 T142I) above, with I57T, K72R counted along it
Chain of PRRX1 (P54821 80-166 F113S): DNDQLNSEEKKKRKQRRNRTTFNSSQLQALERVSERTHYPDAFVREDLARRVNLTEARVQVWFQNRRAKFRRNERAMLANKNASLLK
Chain of ALX3 (Homo sapiens, UniProt O95076 139-225, L168Q) (O95076 139-225 L168Q): as the sequence (O95076 139-225 N203Q) above, with L30Q, Q65N counted along it
Chain of HOXA2 (Homo sapiens, UniProt O43364 129-215, R185T) (O43364 129-215 R185T): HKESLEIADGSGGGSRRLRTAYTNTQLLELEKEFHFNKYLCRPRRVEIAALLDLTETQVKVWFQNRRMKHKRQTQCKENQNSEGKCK
Chain of HOXA2 (Homo sapiens, UniProt O43364 129-215) (O43364 129-215): as the sequence (O43364 129-215 R185T) above, with T57R counted along it
Chain of HOXA2 (Homo sapiens, UniProt O43364 129-215, R185K) (O43364 129-215 R185K): as the sequence (O43364 129-215 R185T) above, with T57K counted along it
Chain of MSX2 (Homo sapiens, UniProt P35548 130-214, R199I) (P35548 130-214 R199I): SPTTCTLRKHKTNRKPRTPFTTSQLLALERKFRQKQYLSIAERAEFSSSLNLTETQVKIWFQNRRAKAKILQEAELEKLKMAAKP
Chain of HOXA2 (Homo sapiens, UniProt O43364 129-215, Y150S) (O43364 129-215 Y150S): as the sequence (O43364 129-215 R185T) above, with Y22S, T57R counted along it
Chain of MSX2 (Homo sapiens, UniProt P35548 130-214) (P35548 130-214): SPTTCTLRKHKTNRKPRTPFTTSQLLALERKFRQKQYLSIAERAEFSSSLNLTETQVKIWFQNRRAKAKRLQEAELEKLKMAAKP
Chain of HOXB6 (Homo sapiens, UniProt P17509 132-218, K202E) (P17509 132-218 K202E): as the sequence (P17509 132-218) above, with K71E counted along it
Chain of VAX1 (Homo sapiens, UniProt Q5SQQ9 86-172) (Q5SQQ9 86-172): as the sequence (Q5SQQ9 86-172 T142I) above, with I57T counted along it
Chain of MSX2 (Homo sapiens, UniProt P35548 130-214, F161Y) (P35548 130-214 F161Y): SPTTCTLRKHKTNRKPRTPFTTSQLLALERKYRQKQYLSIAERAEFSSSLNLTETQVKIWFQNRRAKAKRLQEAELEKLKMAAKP
Chain of ALX4 (Homo sapiens, UniProt Q9H161 200-286) (Q9H161 200-286): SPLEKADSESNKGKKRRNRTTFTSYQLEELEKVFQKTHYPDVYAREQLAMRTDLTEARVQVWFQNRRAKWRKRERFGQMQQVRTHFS
Chain of ALX4 (Homo sapiens, UniProt Q9H161 200-286, Q225E) (Q9H161 200-286 Q225E): as the sequence (Q9H161 200-286) above, with Q26E counted along it

In the case of GGCACGCC, the binding signal in the test with HOXC10 [1] is 10 upbm affinity estimate (log intensity, higher = more binding, comparable within an allelic series); with HOXA2 [2], 6.97 upbm affinity estimate (log intensity, higher = more binding, comparable within an allelic series); with HOXA2 [3], 10.1 upbm affinity estimate (log intensity, higher = more binding, comparable within an allelic series); with HOXC10 [4], 10 upbm affinity estimate (log intensity, higher = more binding, comparable within an allelic series); in the test with VAX1 [5], 6.93 upbm affinity estimate (log intensity, higher = more binding, comparable within an allelic series); in the test with VAX1 [6] it was 7.04 upbm affinity estimate (log intensity, higher = more binding, comparable within an allelic series). The binding signal is 10.3 upbm affinity estimate (log intensity, higher = more binding, comparable within an allelic series) in the test with HOXA2 [7]; 7.03 upbm affinity estimate (log intensity, higher = more binding, comparable within an allelic series) in the test with HOXA2 [8]; 6.97 upbm affinity estimate (log intensity, higher = more binding, comparable within an allelic series) with VAX1 [9].
Regarding TTAATAAA, the binding signal was 12.2 upbm affinity estimate (log intensity, higher = more binding, comparable within an allelic series) with HOXC10 [1]; 11 upbm affinity estimate (log intensity, higher = more binding, comparable within an allelic series) with PRRX1; 11.5 upbm affinity estimate (log intensity, higher = more binding, comparable within an allelic series) with HOXC10 [4]; 11.2 upbm affinity estimate (log intensity, higher = more binding, comparable within an allelic series) with HOXC9.
With GGAGGCCC, the binding signal was 10 upbm affinity estimate (log intensity, higher = more binding, comparable within an allelic series) with HOXC10 [1]; 9.34 upbm affinity estimate (log intensity, higher = more binding, comparable within an allelic series) with HOXD13 [10]; 9.46 upbm affinity estimate (log intensity, higher = more binding, comparable within an allelic series) in the test with HOXD13 [11]; 9.99 upbm affinity estimate (log intensity, higher = more binding, comparable within an allelic series) in the test with HOXC10 [4]; 9.59 upbm affinity estimate (log intensity, higher = more binding, comparable within an allelic series) in the test with HOXD13 [12].
For AGCTGGCG, the binding signal in the test with HOXC10 [1] is 9.96 upbm affinity estimate (log intensity, higher = more binding, comparable within an allelic series); with ALX3 [13], 7.77 upbm affinity estimate (log intensity, higher = more binding, comparable within an allelic series); with HOXC10 [4], 9.94 upbm affinity estimate (log intensity, higher = more binding, comparable within an allelic series); with ALX3 [14] it was 7.78 upbm affinity estimate (log intensity, higher = more binding, comparable within an allelic series); with ALX3 [15], 7.68 upbm affinity estimate (log intensity, higher = more binding, comparable within an allelic series); in the test with ALX3 [16], 7.73 upbm affinity estimate (log intensity, higher = more binding, comparable within an allelic series). For the same sequence, the binding signal with ALX3 [17] is 7.86 upbm affinity estimate (log intensity, higher = more binding, comparable within an allelic series).
As for GCACGTTA, in the test with HOXC10 [1], the binding signal was 10.7 upbm affinity estimate (log intensity, higher = more binding, comparable within an allelic series).
Regarding AGCGCTTG, the binding signal was 10 upbm affinity estimate (log intensity, higher = more binding, comparable within an allelic series) with HOXC10 [1]; 7.96 upbm affinity estimate (log intensity, higher = more binding, comparable within an allelic series) with ALX4 [18]; 8.27 upbm affinity estimate (log intensity, higher = more binding, comparable within an allelic series) with ALX4 [19]; 10.1 upbm affinity estimate (log intensity, higher = more binding, comparable within an allelic series) in the test with HOXC10 [4].
For GGCTAGCC, the binding signal in the test with HOXC10 [1] was 9.92 upbm affinity estimate (log intensity, higher = more binding, comparable within an allelic series); with HOXB6 [20], 8.91 upbm affinity estimate (log intensity, higher = more binding, comparable within an allelic series); with MSX2 [21], 9.46 upbm affinity estimate (log intensity, higher = more binding, comparable within an allelic series); with HOXD13 [10], 9.4 upbm affinity estimate (log intensity, higher = more binding, comparable within an allelic series); with HOXD13 [11], 9.37 upbm affinity estimate (log intensity, higher = more binding, comparable within an allelic series); with HOXC10 [4] it was 9.98 upbm affinity estimate (log intensity, higher = more binding, comparable within an allelic series). Besides, the binding signal with MSX2 [22] is 9.52 upbm affinity estimate (log intensity, higher = more binding, comparable within an allelic series); with HOXD13 [12], 9.39 upbm affinity estimate (log intensity, higher = more binding, comparable within an allelic series); with MSX2 [23] it was 9.51 upbm affinity estimate (log intensity, higher = more binding, comparable within an allelic series); in the test with HOXB6 [24], 8.87 upbm affinity estimate (log intensity, higher = more binding, comparable within an allelic series).

For the origin of these results see paper PMC11006913.
